Laboratory results as given in the supplement of paper PMC10127200.
Counter-ions that a name gives are not always drawn.

How the values were obtained:
Assay in all cases: Euclidean distance of Cell Painting phenotypic profile (signed KS, 77 features) to DMSO centroid (dimensionless distance); 5 or 10 uM (library dependent); higher = stronger phenotypic change vs DMSO (phenoactivity)
Settings in all cases: 48 h
786-O = test system: 786-O
Summary of the method: (§1)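 Harmony extracted 77 features from 20X confocal images (9 fields/well) of stained cells, scoring each as a signed Kolmogorov-Smirnov statistic against same-plate vehicle wells. The cells, five cancer lines and a healthy fibroblast line, had received library compounds for 48 h at 10 or 5 uM depending on library, with 0.1% DMSO final. Phenoactivity is the Euclidean distance from each plate-position-corrected, correlation-weighted, top-dose replicate-averaged profile to the median vehicle profile.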

A549 = test system: A549
Summary of the method: as §1

DU145 = test system: DU145
Summary of the method: as §1

FB = test system: FB
Summary of the method: as §1

HEPG2 = test system: HEPG2
Summary of the method: as §1

OVCAR4 = test system: OVCAR4
Summary of the method: as §1

SMILES | Euclidean distance (786-O) | Euclidean distance (A549) | Euclidean distance (DU145) | Euclidean distance (FB) | Euclidean distance (HEPG2) | Euclidean distance (OVCAR4)
Clc1ccc(C(Cn2ccnc2)OCc2ccc(Sc3ccccc3)cc2)c(Cl)c1 (stereo not drawn) [Fenticonazole Nitrate] | 1.13 | 0.887 | 1.51 | 1.21 | 2.16 | 1.35
Cn1cnc2c1c(=O)[nH]c(=O)n2C [Theobromine] | 0.718 | 0.658 | 0.727 | 0.792 | 1.77 | 0.9
CC1(C)[C@@H](O)CC[C@]2(C)[C@H]3C(=O)C=C4[C@@H]5C[C@@](C)(C(=O)O)CC[C@]5(C)CC[C@@]4(C)[C@]3(C)CC[C@@H]12 [Enoxolone] | 1.06 | 0.933 | 0.631 | 0.901 | 0.41 | 1.32
Cc1onc(-c2c(F)cccc2Cl)c1C(=O)N[C@@H]1C(=O)N2[C@@H]1SC(C)(C)[C@@H]2C(=O)O [Flucloxacillin sodium] | 1.14 | 0.772 | 1.17 | 1.12 | 0.664 | 1.72
O=C(Cc1cccc(OC(F)(F)F)c1)Nc1ccc(CCCCc2nnc(NC(=O)Cc3ccccn3)s2)nn1 | 2.27 | 2.41 | 1.99 | 3.38 | 2.75 | 2.28
Cn1cc(C2=C(c3cccc(N)c3)C(=O)NC2=O)c2ccccc21 | 3.84 | 2.48 | 2.97 | 1.8 | 1.6 | 3.79
CN[C@H]1C(=O)N[C@@H]2Cc3ccc(cc3)Oc3cc4cc(c3O[C@@H]3O[C@H](C(=O)O)[C@@H](O)[C@H](O)[C@H]3NC(=O)CCCCCCCCC(C)C)Oc3ccc(cc3Cl)[C@@H](O)[C@@H]3NC(=O)[C@H](NC(=O)[C@@H]4NC(=O)[C@@H](NC2=O)c2cc(cc(O)c2Cl)Oc2cc1ccc2O)c1ccc(O)c(c1)-c1c(O[C@H]2O[C@H](CO)[C@@H](O)[C@H](O)[C@@H]2O)cc(O)cc1[C@@H](C(=O)NCCCN(C)C)NC3=O [Dalbavancin] | 0.58 | 0.819 | 1.15 | 0.48 | 0.566 | 0.603
CCOC(=O)C1=C(N)Oc2ccc(Br)cc2C1C(C#N)C(=O)OCC (stereo not drawn) | 0.871 | 1.18 | 1.12 | 1.03 | 1.03 | 0.791
CC(N)C12CC3CC(CC(C3)C1)C2 (stereo not drawn) [Rimantadine Hydrochloride] | 1.07 | 0.924 | 0.781 | 1.07 | 0.658 | 1.17
Cc1nc(N(C)C(=O)Cc2ccc(-c3ccccn3)cc2)sc1S(N)(=O)=O [Pritelivir (BAY 57-1293)] | 0.793 | 0.531 | 1.07 | 0.872 | 0.577 | 0.834
CNC1CCCN(c2c(F)cc3c(=O)c(C(=O)O)cn(C4CC4)c3c2OC)C1 (stereo not drawn) [Balofloxacin Dihydrate] | 0.976 | 0.602 | 0.831 | 1.09 | 1.13 | 1.02
CCc1nc(-c2cccc(C)c2)c(-c2ccnc(NC(=O)c3ccccc3)c2)s1 | 1.58 | 0.983 | 1.46 | 1.37 | 1.19 | 1.34
CN1CCN(c2ccc(C(=O)Nc3n[nH]c4ccc(Cc5cc(F)cc(F)c5)cc34)c(NC3CCOCC3)c2)CC1 [Entrectinib (RXDX-101)] | 5.06 | 3.73 | 4.31 | 5.6 | 5.43 | 4.97
C[C@]12CC[C@@H]3c4ccc(OC(=O)c5ccccc5)cc4CC[C@H]3[C@@H]1CC[C@@H]2O [Estradiol Benzoate] | 0.619 | 0.854 | 0.933 | 1.35 | 0.557 | 1.01
O=C(NC[C@H](O)CO)c1ccncc1Nc1ccc(I)cc1F | 2.39 | 2.67 | 2.49 | 3.7 | 1.53 | 2.4
Nc1nc(O)c2ncn(CCC(CO)CO)c2n1 [Penciclovir] | 0.815 | 0.334 | 0.816 | 0.496 | 0.404 | 1.17
CO/N=C(\C(=O)N[C@@H]1C(=O)N2C(C(=O)O)=CCS[C@H]12)c1csc(N)n1 [Ceftizoxime sodium] | 0.557 | 0.807 | 1.33 | 1.07 | 0.578 | 0.958
COc1cc(OC)c(/C=C/S(=O)(=O)Cc2ccc(OC)c(NCC(=O)O)c2)c(OC)c1 | 2.84 | 2.83 | 4.64 | 3.03 | 3.6 | 2.72
COc1nc2ccc(Br)cc2cc1[C@@H](c1ccccc1)[C@@](O)(CCN(C)C)c1cccc2ccccc12 [Bedaquiline] | 1.63 | 1.17 | 1.33 | 0.823 | 0.496 | 0.927
COc1cc(F)c(F)c(Nc2ccc(I)cc2F)c1NS(=O)(=O)C1(C[C@H](O)CO)CC1 [Refametinib (RDEA119. Bay 86-9766)] | 2.91 | 2.51 | 2.83 | 3.57 | 1.79 | 2.27
CCC1=C(C)CN(C(=O)NCCc2ccc(S(=O)(=O)NC(=O)N[C@H]3CC[C@H](C)CC3)cc2)C1=O [Glimepiride] | 1.39 | 0.608 | 0.621 | 0.992 | 0.508 | 0.801
CN1CCC(=C2c3ccccc3CC(=O)c3sccc32)CC1 [Ketotifen Fumarate] | 0.851 | 0.639 | 0.639 | 1.17 | 0.589 | 1.2
CCn1nc(C(=O)O)c(=O)c2cc3c(cc21)OCO3 [Cinoxacin] | 1.03 | 1.18 | 0.942 | 1.56 | 0.617 | 1
